From PubChem BioAssay (NCI)
This is part of a sample that, as a whole, favours compounds with a hit. Of some 79,000 tested, about 15% had one in any assay. Values without a mark were called inactive. The source made the active and inactive calls. Rule as the data show it: active = growth inhibition above about 70%; inactive = the rest.

Test: NCI Yeast Anticancer Drug Screen. Data for the sgs1 strain (AID 173);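 also: 0% = growth of vehicle-only control cultures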
Conditions: S. cerevisiae sgs1 mutant, hits give high values
Protocol: Growth inhibition of yeast strains with defined genetic alterations is measured as a screen for potential anti-cancer activity. Selected strains with alterations in DNA damage repair or cell cycle control were exposed to compounds and growth inhibition was measured relative to vehicle treated controls. The strain used in this assay is sgs1

SMILES | growth inhibition (at 1.2 µM) [%] | growth inhibition (at 3.7 µM) | growth inhibition (at 11.0 µM) | growth inhibition (at 33.0 µM) | growth inhibition (at 100.0 µM)
O=C1c2ccccc2C2CCC1c1ccccc12 (stereo not given) | -12 | -18% | -18% | 18% | 96% (active)
Cc1ccc(Cl)c2c(=O)c3ccccc3[nH]c12 | -2 | 2% | -1% | 4% | 23%
Cc1cc(NC(=S)SCc2ccc(Cl)cc2)ccc1Cl | -9 | -22% | 38% | 98% (active) | 98% (active)
BrC/C=C/C[P+](c1ccccc1)(c1ccccc1)c1ccccc1 | 4 | 10% | 95% (active) | 98% (active) | 99% (active)
Cc1ccnc(NS(=O)(=O)c2ccc(Nc3c4ccccc4nc4ccccc34)cc2)n1 | 24 | 26% | 43% | 69% | 86% (active)
CC(=O)O/N=C/c1c2ccccc2cc2ccccc12 | -1 | -1% | 3% | 29% | 58%
O=S(=O)(CCC[C@H]1[C@@H](CCOCc2ccccc2)C2CCCN1O2)c1ccccc1 (stereo not given in full) | 2 | 3% | 2% | 19% | 41%
O=[N+]([O-])c1cccc2nc3ccccc3c(NCCC[N+]3([O-])CCOCC3)c12 | 63 | 79% (active) | 85% (active) | 89% (active) | 93% (active)
